Data on 7 molecules can be found in PubChem BioAssay (EPA / NIEHS).

Assay [1] in a line: ATG_PBREM_CIS: Attagene CIS-FACTORIAL HepG2 Assay for human Phenobarbital-responsive Enhancer Module (PBREM) (AID 2282955). The conditions noted are these: HepG2 PBREM cis-reporter, Attagene multiplexed transcription; actives raise or lower the signal. An outline of the steps: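 Readout: reporter mRNA, fluorescent RT-PCR fragments separated by capillary electrophoresis. System: HepG2 transiently transfected with cis-regulated reporter units. Exposure: 24 h. Analysis: bidirectional, DMSO baseline.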

Assay [2] deals with Paired box protein Pax-6 (Homo sapiens) (UniProt P26367). In words: ATG_Pax6_CIS: Attagene CIS-FACTORIAL HepG2 Assay for human Paired Box 6 (PAX6) (AID 2282956). The conditions noted are these: HepG2 CIS-FACTORIAL PAX6 reporter transcription, RNA readout; actives raise or lower the signal. An outline of the steps:
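DMSO-referenced bidirectional fits of reporter mRNA fluorescence; HepG2 with transient cis-promoter MRTUs, 24 h post-dose, RT-PCR plus capillary electrophoresis detection.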

Assay [3] can be described thus: ATG_PXRE_CIS: Attagene CIS-FACTORIAL HepG2 Assay for human Pregnane X Receptor Element (PXRE) (AID 2282957). Particulars: HepG2 Attagene CIS-FACTORIAL PXRE reporter, mRNA; actives raise or lower the signal. The gist of the method: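 Bidirectional activity, baselined to DMSO, derived from reporter mRNA fluorescence (RT-PCR plus capillary electrophoresis) in HepG2 cells bearing cis-promoter reporter units, 24 h exposure.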

Assay [4] is described as follows: ATG_RORE_CIS: Attagene CIS-FACTORIAL HepG2 Assay for human RAR-related Orphan Receptor Element (RORE) (AID 2282959). Particulars: HepG2 Attagene cis-factorial RORE reporter, mRNA; actives raise or lower the signal. The gist of the method: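 Measured here: transcript induction of a cis-regulated reporter in HepG2 cells transiently transfected via FuGene 6. After 24 h, RNA was processed by RT-PCR and fluorescent capillary electrophoresis; DMSO defined baseline activity.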

Assay [5] in a line: ATG_Sox_CIS: Attagene CIS-FACTORIAL HepG2 Assay for human SRY-box transcription factor (SOX) (AID 2282960). Particulars: HepG2 Attagene cis-factorial SOX reporter, mRNA; actives raise or lower the signal. An outline of the steps: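 Using transiently transfected HepG2 cells, reporter transcription driven by cis elements was assessed 24 h after dosing. Signal was fluorescence of capillary-separated RT-PCR products, with DMSO defining baseline activity.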

For assay [6], the target named is Transcription factor Sp1 (Homo sapiens) (UniProt P08047). Put plainly: ATG_Sp1_CIS: Attagene CIS-FACTORIAL HepG2 Assay for human Specificity Protein 1 (Sp1) (AID 2282961). The conditions noted are these: HepG2 Sp1 cis-reporter transcription, actives raise or lower the signal. The gist of the method: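 After transient transfection of HepG2 cells with cis-promoter reporter units and 24 h chemical treatment, reporter transcripts were quantified by RT-PCR and capillary electrophoresis fluorescence. Gain- and loss-of-signal fitted against DMSO.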
Transcription factor Sp1 (Homo sapiens), sequence (P08047 whole entry, looked up): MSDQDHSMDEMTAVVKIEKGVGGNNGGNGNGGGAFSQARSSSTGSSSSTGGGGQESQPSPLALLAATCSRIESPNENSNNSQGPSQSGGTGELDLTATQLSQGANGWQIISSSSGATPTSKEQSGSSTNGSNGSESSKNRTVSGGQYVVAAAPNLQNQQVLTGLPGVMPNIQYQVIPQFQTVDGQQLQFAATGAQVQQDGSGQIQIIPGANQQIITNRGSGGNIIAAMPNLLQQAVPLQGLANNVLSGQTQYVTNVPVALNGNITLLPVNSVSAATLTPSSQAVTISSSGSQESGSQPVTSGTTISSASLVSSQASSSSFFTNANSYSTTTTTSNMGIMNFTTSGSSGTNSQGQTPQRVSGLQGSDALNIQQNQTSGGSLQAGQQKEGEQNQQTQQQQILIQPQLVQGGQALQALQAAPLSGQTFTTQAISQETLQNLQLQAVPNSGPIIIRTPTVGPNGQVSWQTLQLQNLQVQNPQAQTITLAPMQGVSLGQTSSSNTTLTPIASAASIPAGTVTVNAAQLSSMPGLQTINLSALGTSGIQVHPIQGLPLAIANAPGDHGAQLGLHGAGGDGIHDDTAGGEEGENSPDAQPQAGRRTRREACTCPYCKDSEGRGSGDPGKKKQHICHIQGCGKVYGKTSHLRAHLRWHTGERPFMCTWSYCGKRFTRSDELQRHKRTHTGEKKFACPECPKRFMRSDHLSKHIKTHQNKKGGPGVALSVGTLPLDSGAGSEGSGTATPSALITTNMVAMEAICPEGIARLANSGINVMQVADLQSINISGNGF

The nature of assay [7]: ATG_SREBP_CIS: Attagene CIS-FACTORIAL HepG2 Assay for human Sterol Regulatory Element Binding (SREBP) (AID 2282962). The conditions noted are these: HepG2 Attagene cis-factorial SREBP reporter, mRNA; actives raise or lower the signal. An outline of the steps:
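In this cis-format assay, HepG2 liver cells express reporters controlled by promoter elements responsive to native transcription factors. Exposure lasts 24 h; reporter mRNA fluorescence from capillary electrophoresis gives the signal, fitted bidirectionally against DMSO.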

For assay [8], the target named is Signal transducer and activator of transcription 3 (Homo sapiens) (UniProt P40763). Put plainly: ATG_STAT3_CIS: Attagene CIS-FACTORIAL HepG2 Assay for human Signal Transducer and Activator of Transcription 3 (STAT3) (AID 2282963). Particulars: HepG2, Attagene cis-factorial STAT3 reporter transcription; actives raise or lower the signal. An outline of the steps:
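Cis-factorial format: endogenous transcription factors in HepG2 drive transfected reporter units. After 24 h treatment, reporter RNA was reverse-transcribed, amplified, FAM-labelled and HpaI-digested before CE analysis; activity scored in both directions against DMSO.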

The nature of assay [9]: ATG_TA_CIS: Attagene CIS-FACTORIAL HepG2 Assay for human TA Basal Promoter (AID 2282964). The conditions noted are these: HepG2 Attagene CIS-factorial TA basal promoter reporter; actives raise or lower the signal. An outline of the steps:
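Cis-factorial format in HepG2: reporters report endogenous factors, not chimeric Gal4 fusions. After 24 h treatment, reporter transcripts were measured by RT-PCR-capillary electrophoresis fluorescence, analysed bidirectionally versus DMSO.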

Assay [10] in a line: ATG_TCF_b_cat_CIS: Attagene CIS-FACTORIAL HepG2 Assay for human T-Cell-Factor with beta-catenin (TCF/b-cat) (AID 2282965). Particulars: HepG2 TCF/beta-catenin cis-reporter transcription, actives raise or lower the signal. The gist of the method:
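Endogenous transcription factor activity is captured through cis-promoter reporter constructs transiently introduced into human HepG2 liver cells. Induced reporter mRNA is measured after 24 h and fitted bidirectionally relative to DMSO.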

Assay [11] can be described thus: ATG_TAL_CIS: Attagene CIS-FACTORIAL HepG2 Assay for human TAL Basal Promoter (AID 2282966).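 Also: background control endpoint measuring basal TAL promoter reporter mRNA not a specific factor.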 Particulars: HepG2 Attagene cis-factorial TAL promoter reporter; actives raise or lower the signal. The gist of the method:
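Human hepatoma HepG2 cells, transfected with promoter-regulated reporter units, were treated 24 h. Reporter transcript levels, measured through RT-PCR and capillary electrophoresis, were fitted for gain or loss relative to DMSO.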

Assay [12] is described as follows: ATG_TGFb_CIS: Attagene CIS-FACTORIAL HepG2 Assay for human Transforming Growth Factor (TGF) (AID 2282967). The conditions noted are these: HepG2 Attagene CIS TGFb reporter, mRNA transcription; actives raise or lower the signal. An outline of the steps: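 Multiplexed cis-reporter HepG2 system, 24 h treatment; mRNA induction read by fluorescence after RT-PCR and CE; DMSO negative control, bidirectional curve fitting.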

Assay [13] in a line: ATG_VDRE_CIS: Attagene CIS-FACTORIAL HepG2 Assay for human Vitamin D Receptor Element (VDRE) (AID 2282968). The conditions noted are these: HepG2 VDRE cis-reporter transcription, actives raise or lower the signal. An outline of the steps:
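Measures endogenous factor activity through cis-element-driven reporter transcripts in transiently transfected HepG2. Cells are treated 24 h; reporter mRNA is quantified by RT-PCR and capillary electrophoresis; fitting is bidirectional.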

Assay [14] addresses Estrogen receptor (Homo sapiens) (UniProt P03372). Put plainly: ATG_ERa_TRANS: Attagene TRANS-FACTORIAL HepG2 Assay for human Estrogen Receptor alpha (ERa) (AID 2282970; active = hit-call score of the fitted dose curve at least 0.9, where 1 is the maximum). Particulars: HepG2 Attagene TRANS ERa GAL4 reporter, mRNA. The gist of the method:
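Signal derives from fluorescence of labelled reporter PCR fragments separated by capillary electrophoresis. HepG2 cells transiently carrying multiple GAL4-UAS reporter units were treated 24 hours, and induction above DMSO baseline was fitted as activity.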

Assay [15] has as its target X-box-binding protein 1 (Homo sapiens) (UniProt P17861). In words: ATG_Xbp1_CIS: Attagene CIS-FACTORIAL HepG2 Assay for human X-box Binding Protein 1 (XBP1) (AID 2282972). Particulars: HepG2 XBP1 cis-element reporter, Attagene multiplex; actives raise or lower the signal. An outline of the steps: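 Changes in reporter transcript abundance, read by RT-PCR and capillary electrophoresis, reflect endogenous transcription factor activity. Transfected HepG2 cells received compound for 24 hours; DMSO defined baseline for bidirectional analysis.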

The target in assay [16] is Nuclear receptor subfamily 1 group I member 3 (Homo sapiens) (UniProt Q14994). In words: ATG_CAR_TRANS: Attagene TRANS-FACTORIAL HepG2 Assay for human Constitutive Androstane Receptor (CAR) (AID 2282969; active = hit-call score of the fitted dose curve at least 0.9, where 1 is the maximum;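 also: activators raise reporter mRNA above DMSO so AC50 marks induction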). The conditions noted are these: HepG2 Attagene TRANS-FACTORIAL CAR reporter. The gist of the method:
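Signal is reporter mRNA induction relative to DMSO, measured 24 h after dosing by RT-PCR with fluorescent primer extension and capillary electrophoresis. Human HepG2 liver cells carried transiently transfected chimeric NR-Gal4/GAL4-UAS reporter constructs.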

The nature of assay [17]: ATG_M_19_TRANS: Attagene TRANS-FACTORIAL HepG2 Assay for M19 Transcription Factor (Internal Marker) (AID 2282974; active = hit-call score of the fitted dose curve at least 0.9, where 1 is the maximum). The conditions noted are these: HepG2 Attagene TRANS-FACTORIAL M19 internal marker reporter. The gist of the method:
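Gain-of-signal in reporter mRNA, relative to DMSO, was scored from capillary electrophoresis fluorescence. HepG2 cells carried transiently transfected multiple reporter transcription units and were incubated with test chemicals for 24 h.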

The nature of assay [18]: ATG_GAL4_TRANS: Attagene TRANS-FACTORIAL HepG2 Assay for GAL4 (Internal Marker) (AID 2282976; active = hit-call score of the fitted dose curve at least 0.9, where 1 is the maximum). Particulars: HepG2 Attagene TRANS GAL4 internal marker reporter. The gist of the method: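 Liver HepG2 line bearing multiplexed GAL4-UAS reporter constructs; 24 h chemical treatment. Transcripts were quantified as fluorescent fragments on capillary electrophoresis after RT-PCR and HpaI cut, with activity fitted upward from DMSO.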

Each structure is given as a SMILES string. Inconclusive results are not listed. Active and inactive are the calls of the source. The calls were made as follows, unless noted: active = hit-call score of the fitted dose curve at least 0.9, where 1 is the maximum; inactive = score below 0.9.

Signal transducer and activator of transcription 3 (Homo sapiens), sequence (P40763 whole entry, looked up): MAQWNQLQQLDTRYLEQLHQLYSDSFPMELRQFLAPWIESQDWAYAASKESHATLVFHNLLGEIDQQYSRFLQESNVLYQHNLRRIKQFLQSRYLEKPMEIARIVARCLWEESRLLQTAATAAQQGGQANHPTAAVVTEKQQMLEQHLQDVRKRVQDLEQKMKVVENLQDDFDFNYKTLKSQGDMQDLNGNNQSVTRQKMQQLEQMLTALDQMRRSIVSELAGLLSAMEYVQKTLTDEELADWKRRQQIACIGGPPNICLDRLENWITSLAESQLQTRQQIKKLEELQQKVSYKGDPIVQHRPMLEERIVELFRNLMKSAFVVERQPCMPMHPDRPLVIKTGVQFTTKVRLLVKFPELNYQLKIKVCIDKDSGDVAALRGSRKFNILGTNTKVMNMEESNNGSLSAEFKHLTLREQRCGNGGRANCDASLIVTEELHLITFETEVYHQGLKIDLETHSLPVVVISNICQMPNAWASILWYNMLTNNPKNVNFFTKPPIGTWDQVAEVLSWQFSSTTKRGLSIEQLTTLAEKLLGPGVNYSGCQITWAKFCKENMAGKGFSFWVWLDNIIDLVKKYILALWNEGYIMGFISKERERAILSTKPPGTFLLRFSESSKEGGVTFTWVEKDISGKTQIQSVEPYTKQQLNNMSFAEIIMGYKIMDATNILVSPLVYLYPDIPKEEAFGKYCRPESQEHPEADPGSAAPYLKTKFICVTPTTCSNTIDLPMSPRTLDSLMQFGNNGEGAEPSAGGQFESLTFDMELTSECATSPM
X-box-binding protein 1 (Homo sapiens), sequence (P17861 whole entry, looked up): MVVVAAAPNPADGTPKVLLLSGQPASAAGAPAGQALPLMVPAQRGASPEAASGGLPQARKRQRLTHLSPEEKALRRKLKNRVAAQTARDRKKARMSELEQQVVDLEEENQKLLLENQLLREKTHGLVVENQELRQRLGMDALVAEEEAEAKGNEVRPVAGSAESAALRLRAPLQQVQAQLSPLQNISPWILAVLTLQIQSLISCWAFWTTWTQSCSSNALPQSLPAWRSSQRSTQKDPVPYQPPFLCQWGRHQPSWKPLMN
Paired box protein Pax-6 (Homo sapiens), sequence (P26367 whole entry, looked up): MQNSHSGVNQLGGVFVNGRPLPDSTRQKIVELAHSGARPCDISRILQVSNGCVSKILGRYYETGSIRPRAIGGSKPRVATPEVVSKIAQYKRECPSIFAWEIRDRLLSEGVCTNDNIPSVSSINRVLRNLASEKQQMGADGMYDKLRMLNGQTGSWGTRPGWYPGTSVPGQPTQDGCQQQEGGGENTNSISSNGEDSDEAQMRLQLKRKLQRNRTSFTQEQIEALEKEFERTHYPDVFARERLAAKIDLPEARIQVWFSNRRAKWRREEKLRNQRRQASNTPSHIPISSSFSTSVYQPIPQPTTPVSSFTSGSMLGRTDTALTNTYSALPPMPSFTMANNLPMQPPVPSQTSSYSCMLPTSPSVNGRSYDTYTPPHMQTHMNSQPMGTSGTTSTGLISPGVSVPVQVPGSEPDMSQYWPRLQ
Estrogen receptor (Homo sapiens), sequence (P03372 whole entry, looked up, the tested form may be a part): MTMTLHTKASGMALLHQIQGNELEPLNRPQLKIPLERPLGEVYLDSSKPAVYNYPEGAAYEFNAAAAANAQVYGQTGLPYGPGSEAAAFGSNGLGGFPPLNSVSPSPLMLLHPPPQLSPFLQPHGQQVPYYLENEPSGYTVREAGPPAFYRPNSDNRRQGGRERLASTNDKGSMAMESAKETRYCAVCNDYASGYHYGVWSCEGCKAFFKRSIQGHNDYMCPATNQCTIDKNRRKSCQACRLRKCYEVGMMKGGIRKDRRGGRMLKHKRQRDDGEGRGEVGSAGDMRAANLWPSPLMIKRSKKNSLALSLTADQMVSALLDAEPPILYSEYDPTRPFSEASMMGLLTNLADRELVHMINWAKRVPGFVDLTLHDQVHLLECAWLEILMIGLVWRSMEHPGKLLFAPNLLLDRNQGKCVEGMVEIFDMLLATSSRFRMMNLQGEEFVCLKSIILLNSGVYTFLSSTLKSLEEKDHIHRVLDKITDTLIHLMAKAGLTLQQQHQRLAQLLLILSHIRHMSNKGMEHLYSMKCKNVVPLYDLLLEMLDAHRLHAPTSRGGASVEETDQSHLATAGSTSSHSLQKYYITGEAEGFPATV
Nuclear receptor subfamily 1 group I member 3 (Homo sapiens), sequence (Q14994 whole entry, looked up, the tested form may be a part): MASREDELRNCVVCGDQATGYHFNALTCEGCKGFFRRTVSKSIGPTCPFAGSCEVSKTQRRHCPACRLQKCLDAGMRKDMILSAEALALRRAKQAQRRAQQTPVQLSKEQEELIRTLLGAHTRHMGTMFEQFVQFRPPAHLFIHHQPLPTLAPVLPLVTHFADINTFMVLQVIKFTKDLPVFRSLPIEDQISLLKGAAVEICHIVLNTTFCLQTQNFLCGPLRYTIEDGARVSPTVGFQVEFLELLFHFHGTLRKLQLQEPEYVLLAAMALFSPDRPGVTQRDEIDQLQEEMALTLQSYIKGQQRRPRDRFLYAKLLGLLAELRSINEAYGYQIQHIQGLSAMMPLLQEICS

For the molecule `CCCCCCCCC(CO)CCCCCC` (centres undefined), the half-maximal activity concentration (AC50) in assay [1] was 166 µM (active); in assay [8], 133 µM (active). The outcome in [2], in [3], in assay [4], in assay [5], in [6] and in assay [7] was inactive. The molecule was classed as inactive in assay [9], in assay [10], in assay [11], in [12], in [13] and in assay [14]. Moreover, the call in assay [15] was inactive.

With `CC(C)=CCCC(C)=CC#N`, the outcome in [1], in assay [2], in [4], in [5], in assay [6] and in [7] was inactive. Also, the molecule was classed as inactive in assay [8], in assay [9], in assay [10], in assay [11], in assay [13] and in [16]. The call in assay [14], in [15], in [17] and in assay [18] was inactive. Moreover, the AC50 in [3] is 25.5 µM (active).

Regarding `Cc1cccc(C(C)(C)C)c1O`, the AC50 in assay [1] is 16.8 µM (active); in [3], 4.59 µM (active). Further, the molecule was called inactive in assay [2], in assay [4], in [5], in assay [6], in assay [7] and in assay [8]. Besides, the molecule was classed as inactive in assay [9], in [10], in assay [11], in assay [12], in assay [14] and in assay [15].

`CCCCNC(=S)NCCCC`: the outcome in assay [1], in assay [2], in [4], in assay [5], in [6] and in [7] was inactive. Also, the result in assay [8], in assay [9], in [10], in assay [11], in assay [12] and in assay [13] was inactive. The outcome in assay [14], in [15] and in [18] was inactive. Further, the AC50 in [3] is 38 µM (active).

Consider `CCCc1ccc(O)c(OC)c1`, for which the outcome in [1], in [2], in [3], in assay [4], in [5] and in assay [6] was inactive. Also, the result in assay [7], in [8], in assay [9], in assay [10], in assay [11] and in assay [12] was inactive. The result in assay [13], in [14] and in assay [15] was inactive.

Consider `CC(=O)OC(C)c1ccccc1` (centres undefined), for which the outcome in [1], in assay [2], in assay [4], in assay [5], in assay [6] and in [7] was inactive. Also, the result in [8], in [9], in assay [10], in assay [11], in [12] and in [13] was inactive. Besides, the molecule was called inactive in assay [15] and in [18]. For the same molecule, in [3], the concentration at half-maximal activity (AC50) is 37.6 µM (active).

Take `O=C(C=Cc1ccccc1)OCCc1ccccc1`: the result in [1], in assay [2], in assay [4], in [5], in [6] and in assay [7] was inactive. The call in assay [8], in assay [10], in assay [11], in assay [12], in [16] and in assay [15] was inactive. For the same molecule, the molecule was called inactive in [17] and in assay [18]. Further, the AC50 in [3] was 12.8 µM (active); in assay [9], 53.9 µM (active); in assay [14] it was 29.4 µM (active).
